Laboratory results from ChEMBL document CHEMBL3988442, “University of Dundee, Small-Polar-MMV Screening Library” (2021).
Out of some 48,000 compounds screened, about 13,000 (27%) showed an effect of 50% or more. The list shows a part of the results.

The compounds below were run on Wolbachia pipientis (assay: Anti-Wolbachia Cell-Based Screen). Conditions: 5 µM.
Type: functional
Design: scale not given: in the data most compounds retested in dose-response had high values

Row | SMILES | Percent Effect
1 | Cc1cc(N(C)C)nc(C2COCCN2Cc2nccn2C)n1 (stereo unspecified) | 106.8%
2 | Cc1ccc(S(=O)(=O)N2CC(C)Oc3ncccc32)c(C)c1 (stereo unspecified) | -17.54%
3 | CO[C@H]1CCN(c2ccc(C)nn2)[C@H]1Cc1cnn(C)c1 | -0.6949%
4 | Cc1nc(-c2ccccc2)ccc1C(=O)N1CCN(CCO)CC1 | 1.858%
5 | CCn1c(C)nnc1SCCNC(=O)c1cnc(C(C)(C)C)nc1O | -1.576%
6 | c1ccc(-c2nnc3sc(CCN4CCCC4)nn23)cc1 | 117%
7 | COCCN(Cc1ccccc1C)c1nc(C)nc2oc(C)nc12 | 9.543%
8 | O=C(c1cccnc1-c1ccc2c(c1)OCCO2)N1CCCC1 | -9.168%
9 | CNC(=O)c1cc(C2CCCNC2)n[nH]1.Cl (stereo unspecified) | 96.41%
10 | O=C(N[C@@H]1CN(CC2CC2)[C@@H]2CCCO[C@@H]21)c1cscn1.O=C(O)C(F)(F)F | 102.8%
11 | Cc1cccc(CN2CCC3(CC2)COC(COCC2CC2)C3)n1 (stereo unspecified) | 102.1%
12 | CCCc1nnsc1C(=O)NCC1CCN(c2ccccn2)CC1 | -9.247%
13 | Cc1sc(-c2ccco2)nc1C(=O)N(CC(N)=O)C1CCCC1 | -7.156%
14 | O=C(c1ccco1)N1CCOCC2(C1)CN(c1ccccn1)C(=O)CO2 (stereo unspecified) | 92.62%
15 | CCc1nnsc1C(=O)N(C)Cc1ccco1 | 13.36%
16 | O=C([C@H]1CCCO1)N1CCC2(CCCN(CCOc3ccccc3)C2)C1 (stereo partly specified) | 105.8%
17 | O=c1c2cccc(F)c2ncn1CCN1CCOCC1 | 0.8234%
18 | Cc1noc(C)c1CNC(=O)N1CCC(OCC2CC2)CC1 | 12.01%
19 | O=C(c1ncncc1Cl)N1CCN(c2ccc(Cl)cc2)CC1 | -23.14%
20 | CCCc1nn(Cc2csc(CC)n2)c(=O)o1 | 0.8831%
21 | CN(CCO)Cc1nnc(C2CCN(C(=O)c3cccnc3)CC2)n1C | -5.743%

Row | SMILES | Percent Effect
22 | CS(=O)(=O)N1CC[C@]2(O)CCN(CCCC(=O)c3ccccc3)C[C@@H]2C1 | 92.75%
23 | O=C(O)C(F)(F)F.O=C(c1ccoc1)N1CCCC2(CCC(=O)N2Cc2ccncc2)C1 (stereo unspecified) | -1.829%
24 | CCN1CCCN(S(=O)(=O)c2cc3ccccc3o2)CC1 | -2.661%
25 | Cc1cc(-c2cnc(NCc3ccc4c(c3)OCO4)nc2C(C)C)on1 | 111.2%
26 | O=C(Cc1ccccn1)N1CCC2(CC1)[C@H](O)C[C@@H]2O | 131.3%
27 | O=C(NCCc1ccncc1)C1CCN(Cc2ccco2)CC1 | 7.688%
28 | COCCn1ccc2cc(NC(=O)COC)ccc21 | 1.286%
29 | O=C(c1csc(-c2cnccn2)n1)N1CCCC1Cn1cccn1 (stereo unspecified) | 125.1%
30 | Cc1nc(C2CCCN2CCc2ccccn2)no1 (stereo unspecified) | 0.4664%
31 | COC(=O)c1ccc(CN2CCN(Cc3nc(C)no3)CC2)s1 | 97.03%
32 | COC1CN(C(=O)CC(C)C)CCC(=O)N(C)c2ccccc21 (stereo unspecified) | 94.68%
33 | Cc1ccc(CSc2nc(N)cc(NCCC(=O)N3CCCC3)n2)cc1 | 92.81%
34 | COCc1cc(CN(C)C(C(=O)O)c2cc(C)c(OC)c(C)c2)n[nH]1 (stereo unspecified) | 0.7136%
35 | O=C(c1cnc2[nH]c(=O)[nH]c(=O)c2c1)N1CCCC1C1CCCC1 (stereo unspecified) | -0.6345%
36 | Cc1[nH]c2ccccc2c1CCNc1ncnc2c1CCNCC2 | -9.659%
37 | COC(=O)CCN1CCC(NC(=O)OC(C)(C)C)CC1 | -7.075%
38 | NS(=O)(=O)c1ccc(CC(=O)N2CCCC(n3cccn3)C2)cc1 (stereo unspecified) | -6.435%
39 | Cn1cc(CN2CCc3onc(COc4cccnc4)c3C2)cn1.O=C(O)C(F)(F)F.O=C(O)C(F)(F)F | -7.028%
40 | CN(C)Cc1ccc(C2CCCCN2C(=O)c2cc(=O)[nH]c(=O)[nH]2)cc1 (stereo unspecified) | -0.1381%
41 | Cc1nn(C)c(N2CCOCC2)c1CNCc1ccc(CO)c(F)c1 | 138%
42 | O=C(O)c1cc(S(=O)(=O)Nc2ccc(Cl)cc2)cc2c1OCCO2 | -1.351%

Row | SMILES | Percent Effect
43 | Cc1cc(C)n(C2CN(CC(=O)N3CCOCC3)C2)n1 | -1.985%
44 | CCN1CC[C@]2(CN(C(=O)[C@H]3CCCO3)C[C@H]2c2ccccc2)C1=O | -5.714%
45 | COc1ccc(C(C)NCCC(N)=O)cc1F (stereo unspecified) | 53.8%
46 | CC1(C)[C@H]2CC=C(CN3CCCn4nc(CNS(C)(=O)=O)cc4C3)[C@@H]1C2 | -5.008%
47 | Oc1cc(CN2CCC(O)(Cn3ccnc3)CC2)nc2c(Cl)cccc12 | -8.472%
48 | COc1ccc(C)cc1CN1CCC(c2cc3ncccc3cn2)CC1.Cl | 107%
49 | CCc1nnc(CNC(=O)CCCN2CCCCC2)s1 | -1.719%
50 | CC(Nc1ccn(Cc2ccccn2)n1)C(=O)NC(C)(C)C (stereo unspecified) | 22.79%
51 | COc1cccc(CNCc2c(C)nc3sc(C)cn23)c1OC | -11.36%
52 | COCCC(C)NC(=O)N1CCSC(C)(C)C1 (stereo unspecified) | -17.32%
53 | CN(C)C(=O)c1cccc(NC(=O)c2cnn(C)c2)c1 | -1.797%
54 | CC(CCN1CCCn2nc(CNS(C)(=O)=O)cc2C1)c1ccccc1 (stereo unspecified) | 111.7%
55 | COc1ccc(OC)c(-n2cnnc2COC(C)C)c1 | -1.207%
56 | Cc1nc(-c2ccc(S(=O)(=O)N3CCC=C(F)C3)cc2)co1 | 3.194%
57 | O=C(NCC1CCCO1)c1nc2c(s1)CCCN2c1ncccn1 (stereo unspecified) | 95.9%
58 | CC(C)COCCCNC(=O)NC(C)c1ccc(-n2cncn2)cc1 (stereo unspecified) | -8.242%
59 | O=C1NCCCCC1NC(=O)N1CCCc2cc(F)ccc21 (stereo unspecified) | -6.196%
60 | N#Cc1cccc(N2CCCC3(C2)CN(c2ncccn2)CCO3)n1.O=C(O)C(F)(F)F (stereo unspecified) | -0.7909%
61 | Cc1c[nH]nc1C1CCCCN1C(=O)CC1(O)CCCCC1 (stereo unspecified) | 121.5%
